Experimental data: the supplement of paper PMC6555819

Assays:
Assay in all cases: PBM binding z-score (relative to random genomic background probes); higher = stronger binding; sequences stand for … in GC…GCGATTGACAGCGTAGAATGAAGG
[1] = test system: PPARg:RXRa DBDmut IVT, anti-RXR (DBD mutation: RXRa K156A/R161A, NR concentration 270 nM, RXRa partner concentration 90 nM)
Method in brief: (§1)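 Ligand-free nuclear receptor dimers were bound for 1 h to custom Agilent 4×180K protein-binding microarrays. Detection used antibodies against each partner (one per run). Binding z-scores rest on regression-normalized fluorescence, with random background probes as the reference.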

[2] = test system: PPARg:RXRa IVT, anti-PPARg (NR concentration 270 nM, RXRa partner concentration 90 nM)
Method in brief: as §1

[3] = test system: PPARg DBDmut:RXRa IVT, anti-PPARg (DBD mutation: PPARg1 K132A/R137A, NR concentration 270 nM, RXRa partner concentration 90 nM)
Method in brief: as §1

[4] = test system: PPARg DBDmut IVT, anti-PPARg (DBD mutation: PPARg1 K132A/R137A, NR concentration 270 nM)
Method in brief: as §1

[5] = test system: PPARg homodimer (NR concentration 180 nM)
Method in brief: as §1

[6] = test system: PXR:RXRa (NR concentration 270 nM, RXRa partner concentration 90 nM)
Method in brief: as §1

[7] = test system: PXR homodimer (NR concentration 270 nM)
Method in brief: as §1

[8] = test system: RARa:RXR (NR concentration 270 nM, RXRa partner concentration 90 nM)
Method in brief: as §1

[9] = test system: RARa homodimer (NR concentration 270 nM)
Method in brief: as §1

[10] = test system: RARb:RXRa (NR concentration 270 nM, RXRa partner concentration 90 nM)
Method in brief: as §1

[11] = test system: RARb homodimer (NR concentration 270 nM)
Method in brief: as §1

[12] = test system: RARg:RXRa (NR concentration 270 nM, RXRa partner concentration 90 nM)
Method in brief: as §1

[13] = test system: RARg homodimer (NR concentration 270 nM)
Method in brief: as §1

[14] = test system: RXRa DBDmut IVT, anti-RXR (DBD mutation: RXRa K156A/R161A, NR concentration 90 nM)
Method in brief: as §1

[15] = test system: RXRa homodimer (NR concentration 180 nM)
Method in brief: as §1

[16] = test system: THRa:RXRa (NR concentration 90 nM, RXRa partner concentration 90 nM)
Method in brief: as §1

[17] = test system: THRa homodimer (NR concentration 90 nM)
Method in brief: as §1

[18] = test system: VDR homodimer (NR concentration 270 nM)
Method in brief: as §1

## ATATGTAGGTGAAGGGTCATTCAGGTTGGTTCGC
[1]
  PBM binding z-score: 8.51
[2]
  PBM binding z-score: 8.85
[3]
  PBM binding z-score: 6.44
[4]
  PBM binding z-score: 4.69
[5]
  PBM binding z-score: 6.22
[6]
  PBM binding z-score: 5.27
[7]
  PBM binding z-score: 2.24
[8]
  PBM binding z-score: 5.79
[9]
  PBM binding z-score: 1.46
[10]
  PBM binding z-score: 3.3
[11]
  PBM binding z-score: 3.76
[12]
  PBM binding z-score: 4.77
[13]
  PBM binding z-score: 3.15
[14]
  PBM binding z-score: 2.06
[15]
  PBM binding z-score: 5.6
[16]
  PBM binding z-score: 3.55
[17]
  PBM binding z-score: 1.35
[18]
  PBM binding z-score: 4.34

## CTTACTGGGCCAAAGGTCATTGATTCCAATGCTC
[1]
  PBM binding z-score: 7.41
[2]
  PBM binding z-score: 8.39
[3]
  PBM binding z-score: 2.55
[4]
  PBM binding z-score: 2.05
[5]
  PBM binding z-score: 5.08
[6]
  PBM binding z-score: 5.66
[7]
  PBM binding z-score: 2.72
[8]
  PBM binding z-score: 7.06
[9]
  PBM binding z-score: 1.85
[10]
  PBM binding z-score: 4.62
[11]
  PBM binding z-score: 4.58
[12]
  PBM binding z-score: 5.97
[13]
  PBM binding z-score: 4.91
[14]
  PBM binding z-score: 1.99
[15]
  PBM binding z-score: 6.68
[16]
  PBM binding z-score: 3.36
[17]
  PBM binding z-score: 0.898
[18]
  PBM binding z-score: 2.79

## ATATGTAGGTTACATCCGGGTCTTTCAGGCTATG
[1]
  PBM binding z-score: 7.37
[2]
  PBM binding z-score: 7.42
[3]
  PBM binding z-score: 1.99
[4]
  PBM binding z-score: 3.12
[5]
  PBM binding z-score: 1.13
[6]
  PBM binding z-score: 0.703
[7]
  PBM binding z-score: 0.192
[8]
  PBM binding z-score: 0.794
[9]
  PBM binding z-score: 0.548
[10]
  PBM binding z-score: 1.21
[11]
  PBM binding z-score: 1.01
[12]
  PBM binding z-score: 1.09
[13]
  PBM binding z-score: 1.02
[14]
  PBM binding z-score: 0.936
[15]
  PBM binding z-score: 0.924
[16]
  PBM binding z-score: 1.62
[17]
  PBM binding z-score: 0.947
[18]
  PBM binding z-score: 0.214
